Rows were chosen to be rich in hits. Some 6.2% of all compounds tested hit in one or more screens of this group.
KB-V1 cytotox – KB-V1 MDR subline cytotoxicity | KB-V1 MDR cells viability, CellTiter-Glo, 72 h | Potency, µM (doses to about 46.1 µM), hits mostly cytotoxic | 3.4% of 400,000 active; further: on the % scale 0 is the no-effect control and ±100 the full control effect; nearly all actives have a fitted effect of over 60% in size
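Readout: CellTiter-Glo luminescence, 10 min after addition. Cells: KB-V1 MDR subline, 72 h at 37 degrees C with compound. Analysis: corrected, normalized data fitted to concentration-effect curves.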
HT1080 IDH1KD tx – toxicity to HT-1080 IDH1 knockdown cells (counter line); 2% of 360,000 active; HT-1080 IDH1 knockdown viability, ATP luminescence, 48 h; Potency, µM (series often up to 46.1 µM), for the others: top-dose activity, negative = toxicity, usual class: cytotoxic;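 further: 0% = DMSO wells and -100% = cell-free medium wells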
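Using the IDH1-knockdown HT-1080 line run in the same batch and compound series as the NT line, viability after 48 h at 37 °C was determined by CellTiter-Glo luminescence and expressed as % activity.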
HT1080NT lethal – kills 2HG-producing HT-1080-NT fibrosarcoma cells | HT-1080-NT fibrosarcoma viability, CellTiter-Glo ATP luminescence, 48 h | Potency, µM (top dose mostly 46.1 µM), without a hit: at the highest dose activity, negative = less viability, most hits filed as cytotoxic | 1.6% of 360,000 active | AID 686970;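 further: NT is the 2HG producing partner of a matched IDH1 knockdown line; 0% = DMSO-treated cells and -100% = media-only wells without cells; nearly all actives have a fitted effect of over 55% in size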
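Fibrosarcoma NT cells, 750 per well in 5% FBS RPMI, were exposed to compound for 48 hours. Viability: CellTiter-Glo luminescence.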
ATXN2 expr inh – reduces ATXN2 reporter expression in HEK-293 cells; HEK-293 ATXN2-luciferase reporter, luminescence, 24 h; Potency, µM (series often up to 57 µM), inactives show at the top dose activity change, negative = inhibition, hits mostly inhibitors; 0.72% of 360,000 active; AID 1745845; further: on the % scale 0 is the no-effect control and ±100 the full control effect; nearly all actives have a fitted effect of over 55% in size
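ATXN2-luciferase reporter cells (luciferase flanked by upstream and downstream ATXN2 gene portions) were treated 24 h at 37 °C with compounds at up to 57 uM. SteadyGlo luminescence gave expression; GF-AFC fluorescence gave viability.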
ATXN viability – cell viability loss in ATXN counter-screen. AID 651635. Potency, µM (doses to about 56.7 µM), hits mostly cytotoxic. S2 cells (HEK-293 line with an ATXN2-luciferase reporter) viability, CellTiter-Fluor protease fluorescence, 24 h. 0.49% of 400,000 active; further: nearly all actives have a fitted effect of over 40% in size
KB-3-1 cytotox – kills parental KB-3-1 adenocarcinoma cells; KB-3-1 viability, CellTiter-Glo ATP luminescence, 72 h; Potency, µM (doses to about 46.1 µM), usual class: cytotoxic; 1.4% of 400,000 active; AID 1347075; further: on the % scale 0 is the no-effect control and ±100 the full control effect; nearly all actives have a fitted effect of over 60% in size
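KB-3-1 parental drug-naive adenocarcinoma cells in DMEM/10% FBS, incubated 72 h at 37 C with pin-transferred compounds across a concentration series. Viability by CellTiter-Glo luminescence; concentration-response curves fitted after normalization.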
* marks the source's active call; other numbers are inactive results; [ ] = remark or other dose. The call rests on the fitted dose curve; in most records, active means well fitted curve in the direction sought with a large enough effect; inconclusive means small, poorly fitted or top-dose-only effect, or another doubt; inactive means no such curve, though single readings can be large; an effect the other way counts as inactive or inconclusive. Potency means the concentration at half of the fitted maximal effect.

Screening COc1ccccc1N1CCN(CC(=O)Nc2cc(F)ccc2C)CC1 returned KB-V1 cytotox inactive, HT1080 IDH1KD tx -20%, HT1080NT lethal -20%, ATXN2 expr inh -11%, ATXN viability inactive and KB-3-1 cytotox inactive.
Cc1ccc(NCCN(C)C)c2c(=O)c3cc(O)ccc3sc12 was read as KB-V1 cytotox 12µM*, HT1080 IDH1KD tx inconclusive, HT1080NT lethal inconclusive, ATXN2 expr inh 11µM*, ATXN viability 27µM* and KB-3-1 cytotox inconclusive.
CC1=C(CO)C(=O)OC([C@@H](C)C2CC[C@H]3C4C[C@H]5O[C@]56[C@@H](O)C=CC(=O)[C@]6(C)C4CC[C@]23C)C1 (some centres not stated) was read as KB-V1 cytotox 13µM*, HT1080 IDH1KD tx 18µM*, HT1080NT lethal 21µM*, ATXN2 expr inh 3.2µM*, ATXN viability 5.6µM* and KB-3-1 cytotox inconclusive.
Screening CCc1ccc(CNCc2c(C(=O)O)n(Cc3cccc(F)c3)c3cc(OC)ccc23)cc1 returned KB-V1 cytotox inactive, ATXN2 expr inh inconclusive, ATXN viability 32µM* and KB-3-1 cytotox inactive.
Screening COc1ccc(CC(N)c2csc(NC(=O)c3cccc(OC(F)(F)F)c3)n2)cc1 (configuration not stated) returned KB-V1 cytotox inconclusive, HT1080 IDH1KD tx 21µM*, HT1080NT lethal 21µM*, ATXN2 expr inh inconclusive, ATXN viability inactive and KB-3-1 cytotox inconclusive.
CC(C)Cc1ccc(C(C)C(N)=Nc2ccc(O)cc2)cc1 (configuration not stated) was read as KB-V1 cytotox inconclusive, HT1080 IDH1KD tx 21µM*, HT1080NT lethal inconclusive, ATXN2 expr inh inconclusive, ATXN viability inactive and KB-3-1 cytotox inconclusive.
C(=N\Nc1nc2ccccc2[nH]1)/c1ccc2c(c1)OCCO2 was read as KB-V1 cytotox inactive, HT1080 IDH1KD tx inconclusive, HT1080NT lethal -8%, ATXN viability inactive and KB-3-1 cytotox inconclusive.
Cn1nc(C(F)(F)F)c(/C=N/OC(=O)c2ccccc2Cl)c1SCc1ccccc1Cl was read as KB-V1 cytotox inconclusive, HT1080 IDH1KD tx -25%, HT1080NT lethal inconclusive, ATXN2 expr inh -22%, ATXN viability inactive and KB-3-1 cytotox inconclusive.
`Cc1ccc(C(=O)NCC(=O)NCC(c2cccs2)N(C)C)cc1C` (configuration not stated) gave KB-V1 cytotox 15µM*, HT1080 IDH1KD tx -10%, HT1080NT lethal -6%, ATXN2 expr inh 10%, ATXN viability inactive and KB-3-1 cytotox inactive.
`O=C(NCCOc1ccc(F)cc1)c1ccccc1SCc1ccccc1` gave KB-V1 cytotox inconclusive, HT1080 IDH1KD tx -5%, HT1080NT lethal -6%, ATXN2 expr inh 4%[11.3 µM], ATXN viability inactive and KB-3-1 cytotox inactive.
For Cc1ncc2c(c1CNC(=O)c1ccc3c(c1)OCO3)CCN(C(=O)c1scc3c1CCCC3)C2 the results were ATXN viability inactive.
Screening O=c1cc(-c2ccccc2)c2ccc(O)c(CN3CCCCC3)c2o1 returned KB-V1 cytotox 13µM*, HT1080 IDH1KD tx -7%, HT1080NT lethal -8%, ATXN2 expr inh -6%, ATXN viability inactive and KB-3-1 cytotox inactive.
For COc1ccc(-c2nn(-c3ccccc3)cc2C(=O)NCC(c2cccs2)N2CCOCC2)cc1 (configuration not stated) the results were KB-V1 cytotox inconclusive, HT1080 IDH1KD tx -24%, HT1080NT lethal -18%, ATXN2 expr inh 1%, ATXN viability inactive and KB-3-1 cytotox inactive.
O=C(Nc1cccnc1)c1ccc([N+](=O)[O-])o1 was read as KB-V1 cytotox inconclusive, HT1080 IDH1KD tx inconclusive, HT1080NT lethal inconclusive, ATXN2 expr inh 1%, ATXN viability inactive and KB-3-1 cytotox inconclusive.
Screening Cn1c2ccccc2c2n[nH]c(=O)nc21 returned KB-V1 cytotox inactive, HT1080 IDH1KD tx 10%, HT1080NT lethal 15%, ATXN2 expr inh -35%, ATXN viability inconclusive and KB-3-1 cytotox inconclusive.
For CCOc1ccc(NC(=O)c2cccc3c(=O)c4c([nH]c23)CCCC4)cc1 the results were KB-V1 cytotox inactive, ATXN2 expr inh 10%, ATXN viability inactive and KB-3-1 cytotox inactive.
Cc1ccnc(NC(=O)c2ccc(C(=O)c3ccccc3)cc2)c1 was read as KB-V1 cytotox 21µM*, HT1080 IDH1KD tx inconclusive, HT1080NT lethal -29%, ATXN2 expr inh inconclusive, ATXN viability inactive and KB-3-1 cytotox inconclusive.
For CC1(C)C2CCC1(CS(=O)(=O)NCc1ccc(Cl)cc1Cl)C(=O)C2 (configuration not stated) the results were KB-V1 cytotox 10µM*, HT1080 IDH1KD tx -14%, HT1080NT lethal -19%, ATXN2 expr inh -12%, ATXN viability inactive and KB-3-1 cytotox inconclusive.
Screening O=C1CCc2cc(S(=O)(=O)Nc3cccc(Br)c3)ccc2N1 returned KB-V1 cytotox inactive and KB-3-1 cytotox inactive.
Screening CCc1nc2c(OCC(=O)c3ccc(F)cc3)cccn2c1N(C)C(=O)c1ccccc1F returned KB-V1 cytotox inactive, HT1080 IDH1KD tx 6%, HT1080NT lethal 5%, ATXN2 expr inh 6%, ATXN viability inactive and KB-3-1 cytotox inactive.
COc1ccccc1CNC(=O)CN1C(=O)COc2ccc(S(=O)(=O)Nc3ccccc3)cc21 was read as KB-V1 cytotox inactive, ATXN2 expr inh 12%, ATXN viability inconclusive and KB-3-1 cytotox inactive.
`CCOc1ccccc1NC(C)C(=O)Nc1cc(C(F)(F)F)ccc1N1CCOCC1` (configuration not stated) gave KB-V1 cytotox 5.8µM*, HT1080 IDH1KD tx -24%, HT1080NT lethal -3%, ATXN2 expr inh -7%, ATXN viability inactive and KB-3-1 cytotox inconclusive.
For Cc1ccc(S(=O)(=O)Nc2cccc(C(=O)NCc3cccnc3)c2)cc1F the results were KB-V1 cytotox inactive, HT1080 IDH1KD tx 6.5µM*, HT1080NT lethal inconclusive, ATXN2 expr inh -12%, ATXN viability inactive and KB-3-1 cytotox 7.3µM*.
`CN1OC[C@@H]2CN[C@H](c3ccc(-c4cc5ccccc5o4)cc3)C[C@@H]21` gave KB-V1 cytotox inactive, HT1080 IDH1KD tx -26%, HT1080NT lethal inconclusive, ATXN2 expr inh 0.2µM*, ATXN viability inactive and KB-3-1 cytotox inactive.
For COc1ccc(NC(=O)Cn2c(=O)n(CCc3ccccc3)c(=O)c3ccccc32)cc1 the results were KB-V1 cytotox inactive, ATXN2 expr inh 7%, ATXN viability inconclusive and KB-3-1 cytotox inactive.
`CCn1nc(C(=O)Nc2nc(-c3ccccn3)cs2)c2ccccc2c1=O` gave KB-V1 cytotox inactive, HT1080 IDH1KD tx -23%, HT1080NT lethal 0% and KB-3-1 cytotox inactive.

Compound activity as filed in PubChem.
